PubChem BioAssay AID2549 (National Center for Advancing Translational Sciences (NCATS), 2010)
Where “and” joins values, the source holds several entries; their conditions need not be identical. Equal entries are not always repeated. Hit rate of the full screen: of about 240,000 compounds, about 1,300 (0.54%) were called active. Entries that show only a call come without a potency. Inconclusive results (about 1%) are left out. The sample holds actives, similar compounds and a random draw of the others, so the mix is not that of the screen. Calls follow the shape of the dose curve; as a rule, active = well fitted inhibition curve with a large enough effect; inconclusive = small, poorly fitted or top-dose-only effect; inactive = flat fitted curve, though single readings scatter. A structure can be active in one record and inactive in another. Where a SMILES comes first, the peptide text is derived from it. Bridges are numbered along the chain shown (N, C = ends).

biological target: ATP-dependent DNA helicase Q1 (Homo sapiens) (UniProt P46063); assay: qHTS Assay for Inhibitors of RecQ-Like Dna Helicase 1 (RECQ1); details: RECQ1 DNA unwinding, red fluorescence kinetic read; series mostly up to 57.3 µM; also: nearly all actives have a fitted effect of over 30% in size
Sequence (P46063 whole entry, looked up): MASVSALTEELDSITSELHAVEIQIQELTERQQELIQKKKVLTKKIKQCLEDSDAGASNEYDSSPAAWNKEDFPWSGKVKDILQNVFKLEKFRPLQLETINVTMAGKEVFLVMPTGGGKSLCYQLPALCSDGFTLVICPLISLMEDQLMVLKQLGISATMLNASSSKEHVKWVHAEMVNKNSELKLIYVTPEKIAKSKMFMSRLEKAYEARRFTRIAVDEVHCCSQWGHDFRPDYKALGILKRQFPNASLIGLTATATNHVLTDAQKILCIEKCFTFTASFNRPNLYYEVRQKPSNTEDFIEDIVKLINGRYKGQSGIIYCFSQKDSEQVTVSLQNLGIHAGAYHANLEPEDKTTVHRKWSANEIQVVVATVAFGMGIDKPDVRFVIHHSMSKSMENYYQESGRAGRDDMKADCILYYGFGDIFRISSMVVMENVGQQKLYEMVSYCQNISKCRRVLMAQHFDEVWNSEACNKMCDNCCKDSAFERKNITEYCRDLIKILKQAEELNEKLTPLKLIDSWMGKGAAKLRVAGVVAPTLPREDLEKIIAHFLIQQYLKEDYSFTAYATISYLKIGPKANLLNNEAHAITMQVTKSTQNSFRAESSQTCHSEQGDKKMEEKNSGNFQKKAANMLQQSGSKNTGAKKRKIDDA
In short: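 RECQ1T1 50 nM; forked duplex (20 bp + 30-nt ss tails) 200 nM, ATP 2 mM final; pH 8.0, 2 mM MgCl2, 2.5 ug/ml poly(dI-dC); 15 min compound preincubation; discontinuous kinetic read over 2 h at RT.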
Potency is read from the fitted curve at half-maximal effect.

Compound	Potency
CC(=O)OC1C([N+]2(C)CCCCC2)C[C@H]2C3CC[C@H]4C[C@H](OC(C)=O)C([N+]5(C)CCCCC5)CC4(C)C3CCC12C (stereo not given in full)	inactive
Cc1cc(=O)[nH]c(SCC(=O)Nc2ccc(Br)cc2)n1	inactive
N#C/C(=C\c1ccc(O)c(O)c1)C(=O)NCc1ccccc1	inactive and 31.6 µM (active)
COc1ccc(/C=N/NC(=O)c2ccncc2)cc1CN1CCCc2ccccc21	inactive
CC(=O)c1ccc(S(=O)(=O)N2CCN(C(=O)/C=C/c3ccc4ccccc4n3)CC2)cc1	25.1 µM (active)
O=C(NCc1ccccn1)c1cc(Br)ccc1Cl	inactive
C=C1CCN(Cc2ccc(OC)cc2)S(=O)(=O)c2ccccc21	inactive
CCc1ccc2nc3sc(C(=O)Nc4nnc(CC)s4)c(N)c3cc2c1	31.6 µM (active)
O=c1nc2s/c(=C\c3ccco3)c(=O)n2nc1Cc1ccccc1	5.01 µM (active)
C/C(=N\NC(=S)NCc1ccccc1)c1ccc(Cl)cc1	31.6 µM (active)
COc1ccc(C[C@H](C(=O)O)N2C(=O)c3ccc(C(=O)O)cc3C2=O)cc1	inactive
COc1ccc(C2=Nn3c(nnc3-c3ccccc3O)SC2)cc1	inactive
COc1ccc(NC(=O)Nc2ccc3nsnc3c2)cc1	inactive
C/C=C(/C)C(=O)Nc1cccc(C2=NOC3(C2)C[C@@H](C(N)=O)N(C(=O)C2(C)CC2)C3)c1 (stereo not given in full)	inactive
Nc1ccc2c3c(cccc13)C(=O)NC2=O	inactive and 25.1 µM (active)
Cc1ccc(-c2cc(C(=O)N/N=C/C=C/c3ccco3)c3ccccc3n2)cc1C	inactive
Nc1nc2c(ncn2[C@@H]2O[C@H](COP(=O)(O)OP(=O)(O)OP(=O)(O)O)[C@@H](O)C2O)c(=O)[nH]1 (stereo not given in full)	inactive
O=C(Nc1ccc(Cl)cc1)Nc1nnc(/C=C/c2ccccc2)s1	inactive
COc1ccc(OCC(=O)Nc2nnc(-c3ccco3)s2)cc1	31.6 µM (active)
OCCC(O)CO (stereo not given)	inactive
O=C(NCc1ccccn1)c1ccc2nc(-c3ccco3)c(-c3ccco3)nc2c1	15.8 µM (active)
CCc1nnc(NC(=O)c2cccc(S(=O)(=O)N(C)c3ccc(OC)cc3)c2)s1	inactive
O=c1cc(-c2ccc(O)cc2)oc2c(-c3cc(-c4cc(=O)c5c(O)cc(O)cc5o4)ccc3O)c(O)ccc12	inactive
Cc1ccc(CNC(=O)C2(C(F)(F)F)C/C(=C\Cc3ccccc3)CCCO2)o1 (stereo not given)	inactive

Compound	Potency
CC(=O)OCC(NC(=O)C(Cc1ccccc1)NC(=O)OC(C)(C)C)C1OC(n2ccc(=O)[nH]c2=O)C(OC(C)=O)C1OC(C)=O (stereo not given)	inactive
CC(C)(C)N(Cc1ccccc1)C(=O)COC(=O)CCc1c[nH]c2ccccc12	inactive
C=CCNC(=O)CSc1nc2scc(-c3ccco3)c2c(=O)n1CC=C	inactive
COCCNC(=O)/C(C#N)=C/c1cccc(OCc2ccccc2)c1	inactive
C[C@H]1CCC[C@@]2(C)CCCC[C@]12O	inactive
Cc1sc2nc(CSCC(=O)Nc3c(Cl)cccc3Cl)[nH]c(=O)c2c1C	inactive
S=C(NCCc1ccccc1)N1CCn2cccc2C1c1ccncc1 (stereo not given)	inactive
C=CCn1c(=S)[nH]c2scc(-c3ccco3)c2c1=O	31.6 µM (active)
C[C@@H]1C(c2ccc(F)cc2)=NN(c2ccc(Br)cc2)[C@H]1C(=O)N1CCOC1=O	25.1 µM (active)
Cc1cc2nc3c(=O)n(Cc4ccccc4)c(=O)[nH]c3nc2cc1N	inactive
C[C@@H]1O[C@@H](OC[C@H]2O[C@@H](Oc3cc(O)c4c(c3)O[C@H](c3ccc(O)c(O)c3)CC4=O)[C@H](O)[C@@H](O)[C@@H]2O)[C@H](O)[C@H](O)[C@H]1O	inactive
O=c1[nH]c(=O)c2nc3ccccc3nc2[nH]1	inactive
O=C(O)C1CC=CC2CCN(C3CCCCC3)C(=O)C21 (stereo not given)	inactive
Cc1cc(=O)[nH]c(SCC(N)=O)c1C#N	inactive
Cc1cc(N(C)C)nc(Cl)n1	inactive
CC1=C(/C=C/C(C)=C/C=C/C(C)=C/C=C/C=C(C)/C=C/C=C(C)/C=C/C(=O)[C@]2(C)C[C@@H](O)CC2(C)C)C(C)(C)C[C@H](O)C1	inactive
O=c1cc(-c2ccc(O)cc2)oc2c([C@@H]3O[C@H](CO)[C@@H](O)[C@H](O)[C@H]3O)c(O)cc(O)c12	inactive
C=CCCN(C(Cc1ccccc1)C(=O)OC)S(=O)(=O)c1cc(Br)ccc1Br (stereo not given)	inactive
Cc1cc(C)c(OCC(=O)N/N=C/c2ccco2)c(C)c1	inactive
NCCC(=O)c1ccccc1N	inactive
Brc1ccc(CSc2ccc(-c3ccco3)nn2)cc1	inactive
N#C/C(=C\c1ccc(O)c(O)c1)C(N)=O	inactive
C/C=C\C=C\C(=O)N1CC2(CC(c3cccc(NC(=O)/C(C)=C\C)c3)=NO2)C[C@H]1C(N)=O (stereo not given in full)	20 µM (active)
CN(C)S(=O)(=O)Oc1ccccc1C(=O)Nc1ccccc1Cl	inactive

Compound	Potency
COc1cc(C(=O)NCc2nnc(SCC(=O)Nc3nc4ccc(C)cc4s3)o2)cc(OC)c1OC	39.8 µM (active)
O=C(NCc1ccccn1)c1cc(-c2ccccc2Cl)on1	inactive
C=C1/C(=C\C=C2\CCCC3(C)C2CCC3C(C)/C=C/C(O)C2CC2)CC(O)CC1O (stereo not given)	inactive
CC/C=C/C(=O)N1CC2(CC(c3cccc(NC(=O)CC)c3)=NO2)C[C@H]1C(N)=O (stereo not given in full)	inactive
Cc1ccc(CNC(=O)C2(C(F)(F)F)C/C(=C\CCO)CCCO2)o1 (stereo not given)	inactive
COc1c(O)cc2oc(-c3ccc(O)c(O)c3)cc(=O)c2c1O	11.2 µM (active) and 8.91 µM (active)
N#Cc1ccccc1CN1C(=O)S/C(=C/c2cccn2-c2cccc(C(=O)O)c2)C1=O	28.2 µM (active)
COc1ccc(OC)c(C(=O)c2ccc(C(=O)N3CCN(Cc4csc(C)n4)CC3)cc2)c1	inactive
CN(c1ccccc1)c1ccc(/C=c2\s/c(=C(/C#N)C(=O)C(C)(C)C)n(Cc3ccco3)c2=O)cc1	17.8 µM (active)
CC(C)C(=O)N1CCC2(CC1)Oc1ccc(F)cc1C(=O)C21CC(c2ccccc2)=NO1 (stereo not given)	inactive
COc1ccc(NC(=O)COc2ccc(C(=O)OCC(=O)N(C)C3CCS(=O)(=O)C3)cc2OC)cc1 (stereo not given)	inactive
CC(Cc1ccccc1)C(=O)N(C)Cc1ccccc1 (stereo not given)	inactive
CC12CCC(C(=O)N(c3cccc(Cl)c3)C1=O)C2(C)C (stereo not given)	inactive
Oc1ccc(-c2c(-c3ccccc3)nn3c(C(F)(F)F)cc(C(F)(F)F)nc23)cc1	inactive
CCCN1CCC(=O)N(C(CSc2ccc(C)cc2)Cc2ccccc2)CC1 (stereo not given)	inactive
O=c1ccn([C@@H]2O[C@H](COP(=O)(O)OP(=O)(O)OP(=O)(O)O)[C@@H](O)[C@H]2O)c(=O)[nH]1	inactive
Oc1ccc(N=Cc2c(O)ccc3ccccc23)cc1	inactive
CCCCCOC(=O)NCCOC(=O)Nc1ccc(C(=O)OCC)cc1	inactive
COc1ccc(C2/C=C\CN(Cc3ccco3)C(C)C(=O)N2Cc2ccc(F)cc2)cc1 (stereo not given)	inactive
COC(=O)CCc1ccccc1S(=O)(=O)N(CCC(=O)OC)Cc1ccccc1	inactive
O=C(Nc1ccc2nccnc2c1)c1ccco1	inactive
Cc1cccc(-c2cc(=O)c3cc(C)ccc3o2)c1	inactive
Cc1cc(=O)[nH]c(=S)[nH]1	inactive
O=C1c2ccccc2C(=O)N1CCCc1nc(-c2ccccc2)no1	inactive

Compound	Potency
CCCCCCOC(=O)NCC(O)c1ccccc1 (stereo not given)	inactive
Cc1noc(C)c1-c1ccc2ncnc(NCc3ccc4[nH]ccc4c3)c2c1	inactive
O=C(NN1C(=O)C2C(C1=O)C1C=CC2C12CC2)c1ccccc1Cl (stereo not given)	inactive
O=C(N/N=C/c1ccccn1)c1cccnc1	inactive
COc1ccccc1NC(=S)N1CCN(C(c2ccccc2)c2ccccc2)CC1	inactive
CCC(C)NC(=O)CSC1=Nc2ccccc2C2=NC(CCC(=O)NCc3ccco3)C(=O)N12 (stereo not given)	inactive
NS(=O)(=O)c1ccc(NC(=O)COC(=O)CCc2c[nH]c3ccccc23)cc1	inactive
COC(=O)c1ccc(C(NC(=O)OCc2ccccc2)/C(F)=C/[C@@H](C)C(=O)O)cc1 (stereo not given in full)	inactive
O=[N+]([O-])c1cc(S(=O)(=O)Nc2cccc(Cl)c2)ccc1N=Nc1c(O)[nH]c2ccccc12	inactive
Cc1ccc(-n2nc3c(c2NC(=O)c2ccc4c(c2)OCO4)CSC3)c(C)c1	inactive
Oc1ccc(O)c2c(O)cccc12	3.98 µM (active)
C[C@@H](O)[C@@H]1NC(=O)[C@H](CCCCN)NC(=O)[C@H](Cc2c[nH]c3ccccc23)NC(=O)[C@H](Cc2ccccc2)NC(=O)[C@H](Cc2ccccc2)NC(=O)[C@H](CC(N)=O)NC(=O)[C@H](CCCCN)NC(=O)[C@@H](NC(=O)[C@@H]2CCCN2)CSSC[C@@H](C(=O)N[C@@H](CCCCN)C(=O)O)NC(=O)[C@H](CO)NC(=O)[C@H](CO)NC(=O)[C@H](Cc2ccccc2)NC1=O (H-PCKNFFWKTFSSCK-OH; disulfide 2-13)	inactive
CC12CCC(C(=O)N(NC(=O)c3ccccc3O)C1=O)C2(C)C (stereo not given)	39.8 µM (active)
O=C(NCc1ccccc1)C1=C[C@@H](C2CCCCC2)C[C@@H](OCc2ccc(CO)cc2)O1	15.8 µM (active)
COc1cccc(C(=O)Nc2c3c(nn2-c2cccc(C)c2C)CS(=O)(=O)C3)c1OC	inactive
CC[C@H](C)[C@H](NC(=O)[C@H](CCCNC(=N)N)NC(=O)[C@H](CCCNC(=N)N)NC(=O)[C@H](CC(C)C)NC(=O)[C@H](Cc1ccccc1)NC(=O)CNC(=O)CNC(=O)[C@@H](N)Cc1ccc(O)cc1)C(=O)N[C@@H](CCCNC(=N)N)C(=O)N1CCC[C@H]1C(=O)N[C@@H](CCCCN)C(=O)N[C@@H](CC(C)C)C(=O)N[C@@H](CCCCN)C(=O)N[C@@H](Cc1c[nH]c2ccccc12)C(=O)N[C@@H](CC(=O)O)C(=O)N[C@@H](CC(N)=O)C(=O)N[C@@H](CCC(N)=O)C(=O)O	inactive
COCCNC(=O)Nc1ccc2nc(-c3ccco3)c(-c3ccco3)nc2c1	8.91 µM (active)
CC(=O)Nc1ccc(S(=O)(=O)N2N=NC3C2C2CC4C3(CN(C(=O)OC(C)(C)C)S4(=O)=O)O2)cc1 (stereo not given)	inactive
CCOP(=O)(OCC)C(Nc1cccc(C)c1)c1ccc(F)cc1 (stereo not given)	inactive
CC(C)C1N=C2c3ccccc3N=C(SCC(=O)c3ccc(O)c(O)c3)N2C1=O (stereo not given)	14.1 µM (active)
Cc1c(-c2cccc(Cl)c2)nc2ccccc2c1C(=O)OCC(=O)N(C)C1CCS(=O)(=O)C1 (stereo not given)	inactive
Cc1ccc(N=C2NC(=O)/C(=C/C=C/c3ccco3)S2)cc1C	22.4 µM (active)
Cc1ccc(NC(=O)CSc2nnc(CNC(=O)c3ccccc3F)o2)cc1	inactive
